Assay outcomes deposited in PubChem by National Center for Advancing Translational Sciences (NCATS).
Shown are actives, neighbours in structure and some others; about 12% of the full set was active somewhere.
JMJD2A Tudor inh: blocks the human JMJD2A Tudor domain; AlphaScreen JMJD2A-Tudor / H3K4me3 peptide binding; Potency, µM (series often up to 114 µM), for inactives: top-dose activity change, negative = inhibition, most hits filed as inhibitors; AID 504339; hit rate 4.4% among 390,000; further: on the % scale 0 is the no-effect control and ±100 the full control effect; nearly all actives have a fitted effect of over 50% in size
G9a inh: G9a (human) methyltransferase inhibition | Q96KQ7 | G9a H3K9 monomethylation, AlphaScreen, 2 h | Potency, µM (titrated, usually from 102 µM), inactives show at the top dose activity, negative = inhibition, usual class: inhibitors | hit rate 8.8% among 350,000 | AID 504332; further: on the % scale 0 is the no-effect control and ±100 the full control effect; nearly all actives have a fitted effect of over 75% in size
Target sequence (Q96KQ7 913-1193 limits assumed): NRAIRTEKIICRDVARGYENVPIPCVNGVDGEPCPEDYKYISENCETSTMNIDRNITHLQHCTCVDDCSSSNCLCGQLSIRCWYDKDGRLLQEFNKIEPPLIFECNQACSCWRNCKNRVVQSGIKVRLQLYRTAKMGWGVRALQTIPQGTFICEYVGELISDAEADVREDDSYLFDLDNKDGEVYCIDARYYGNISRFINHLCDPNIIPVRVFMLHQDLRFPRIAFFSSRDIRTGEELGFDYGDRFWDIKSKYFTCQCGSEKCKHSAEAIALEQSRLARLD
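Compounds were preincubated with 20 nM G9a for 15 min, after which biotinylated H3K9 peptide (500 nM) and SAM (20 uM) started a 2 h room-temperature reaction. Monomethylated product was quantified by antibody-based AlphaScreen chemiluminescence.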
BAZ2B block: blocks human BAZ2B; Potency, µM (highest dose often 114 µM), inactives show at the highest dose activity change, negative = inhibition, hits mostly inhibitors; AlphaScreen BAZ2B-H3K14Ac peptide displacement; hit rate 4.4% among 360,000; Q9UIF8; further: on the % scale 0 is the no-effect control and ±100 the full control effect; nearly all actives have a fitted effect of over 60% in size
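AlphaScreen luminescence quantifies BAZ2B engagement of H3K14Ac peptide; the protein and biotinylated peptide are both at 50 nM final, buffer PBS pH 7.4 with 0.01% Tween-20, all steps at room temperature.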
Sfp inh: inhibitors of Bacillus subtilis Sfp phosphopantetheinyl transferase; AID 1490; hit rate 3.5% among 310,000; Biochemical Sfp PPTase activity, qHTS; Q9F4F7; Potency, µM, inactives show largest response in the series, negative = inhibition, actives largely listed as inhibitors;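 further: the enzyme is Sfp with the accession as filed and its product quenches rhodamine fluorescence; 0% = enzyme reaction without inhibitor and -100% = no enzyme wells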
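Fluorescence-quenching assay: 15 nM Sfp-PPTase preincubated 15 min at room temperature with compound, then 5 uM rhodamine-CoA and 12.5 uM BHQ-2-labelled YbbR peptide added. Fluorescence (ex 525/em 598 nm) read at start and after 30 min; difference gives rate.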
HP1b binding inh: HP1-beta chromodomain-methylated histone interaction inhibition. Potency, µM (titrated, usually from 114 µM), without a hit: top-dose activity change, negative = inhibition, usual class: inhibitors. hit rate 0.56% among 390,000. AID 540317. AlphaScreen HP1-beta / biotin-H3K9me3 peptide binding; further: nearly all actives have a fitted effect of over 70% in size
Target sequence (P83916 whole entry, looked up): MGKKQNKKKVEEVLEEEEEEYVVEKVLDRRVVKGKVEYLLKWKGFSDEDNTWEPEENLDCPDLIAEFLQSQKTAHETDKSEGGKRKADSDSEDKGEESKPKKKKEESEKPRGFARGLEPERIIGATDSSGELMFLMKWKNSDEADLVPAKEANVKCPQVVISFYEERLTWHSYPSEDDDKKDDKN
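Compound inhibition of the preformed complex between 50 nM HP1-beta and 50 nM biotinylated H3K9me3 peptide was read by AlphaScreen. Buffer was PBS pH 7.4 with 0.01% Tween-20. Incubations ran 30 min at room temperature, with 10 ug/mL donor/acceptor beads.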
The depositor's hits bear a star; ? = inconclusive; / = no result given; ! = a repeat was not active; [ ] = another dose, or the depositor's remark. The call rests on the fitted dose curve; in most records, active means well fitted curve in the direction sought with a large enough effect; inconclusive means small, poorly fitted or top-dose-only effect, or another doubt; inactive means no such curve, though single readings can be large; an effect the other way counts as inactive or inconclusive. Potency means the concentration at half of the fitted maximal effect.

SMILES | JMJD2A Tudor inh | G9a inh | BAZ2B block | Sfp inh | HP1b binding inh
Nn1c(-c2ccccc2)nc2cc(Cl)ccc2c1=O | -23% | 45µM* | 4% | 12% | 46%
C/C(=N\NC(=S)Nc1c(C)cccc1C)c1ccc(OC(F)F)cc1 | ? | 8.9µM* | -6% | -25% | 10%
COc1ccccc1NC(=O)N(Cc1ccco1)Cc1cc2ccc(C)c(C)c2[nH]c1=O | ? | ? | / | 11% | -10%
CCN(CC)CC(=O)c1ccc(-c2ccccc2)cc1 | ? | ? | 0% | -54% | 5%
Cc1ccc(NC(=O)/C=C/c2ccc(C)o2)c(C)c1 | ? | 11µM* | 79µM* | / | ?
CN(C)c1ccc(CNS(=O)(=O)c2ccc3c(c2)NC(=O)CS3)cc1 | ? | 50µM* | ? | 6% | -4%
COCCn1c(=NC(=O)c2ccc3c(c2)OCCO3)sc2cc(C(=O)OC)ccc21 | 2% | 6%[59 µM] | 1% | / | 26%[57 µM]
CCc1ccc2nc(NC(=O)C3CSC4(C)CCC(=O)N34)sc2c1 (stereo unspecified) | -12% | 28µM* | -34% | / | 22%
COC(=O)C12CC3(CCC4C5C(C(OCc6ccccc6)C41)C52)OCCO3 (stereo unspecified) | / | / | / | 23% | /
COc1cc(/C=N/NC(=O)CSc2n[nH]c(=O)[nH]c2=O)cc(OC)c1O | -3% | 35µM* | 2% | 5% | 27%
CN(Cc1ccccc1)C(=O)c1ccc2c(c1)N(Cc1ccccc1F)C(=O)c1ccccc1S2(=O)=O | -16% | -40%[59 µM] | -12% | / | 19%
Cn1cccc1C(=O)OCc1cc(Cl)cc2c1OCOC2 | ? | ? | -34% | 71µM* | -6%
Cc1c(NC(=O)CN2CC(C)OC(C)C2)c(=O)n(-c2ccccc2)n1C (stereo unspecified) | 11µM*! | 16µM* | 20µM* | ? | 56µM*!
O=C(c1cccs1)N1CCN(c2ccc(F)cc2)CC1 | 5% | -8%[12.7 µM] | -4% | 10% | 14%
Cc1nnc(N2C(=O)C(=O)/C(=C(\O)c3ccc4c(c3)CC(C)O4)C2c2ccccc2)s1 (stereo unspecified) | -29% | 7% | -26% | 4% | 12%[57 µM]
Cc1cccc(NC(=O)CSc2nnc3c4ccccc4n(C)c3n2)c1 | 3% | 2%[59 µM] | 3% | / | 48%
Cc1[nH]c2ccccc2c1-c1csc(NC(=O)CN2CCOCC2)n1 | ? | 35µM* | 79µM* | 1% | 17%
O=C1c2ccccc2C(=O)N1c1cccc2cnccc12 | -4% | / | / | / | /
CCOc1ccc(N/N=C(/C#N)C(N)=O)cc1 | -30% | ? | -14% | 12% | 16%
Cc1ccc(Cn2ccnc2SCC(=O)Nc2nnc(C)s2)cc1 | -23% | 5%[59 µM] | -9% | / | 7%[57 µM]
O=C(CSc1ccccc1)Nc1ccc(N2CCOCC2)c(F)c1 | 4% | 4%[12.7 µM] | 4% | 15% | 27%
CCN(CC)c1ccc(C2C(C(=O)OCCOC)=C(C)NC3=C2C(=O)CCC3)cc1 (stereo unspecified) | -35% | 4.5µM* | -9% | -3% | 46%
Fc1cccc(NC(=S)Nc2cccnc2)c1 | -5%[57.1 µM] | ? | -31% | 35µM* | 16%
O=C(CCCN1C(=O)/C(=C/c2ccccc2)SC1=S)N1CCOCC1 | -36% | 79µM* | 40µM* | -7% | ?
CN(C)c1ccnc(C(=O)O)c1 | 0.71µM* | 4.5µM* | 22µM* | 56µM* | 1%
SMILES | JMJD2A Tudor inh | G9a inh | BAZ2B block | Sfp inh | HP1b binding inh
COc1cc(=O)[nH]c(SC(C)C(=O)Nc2nc3c(s2)CCCC3)n1 (stereo unspecified) | 8% | -24% | -4% | 19% | 29%
O=C(Cn1c(C(F)(F)F)nc2ccccc21)N1CCCC1 | -17% | -8% | 8% | 20% | 29%
COC(=O)C1C(c2ccc(OC)c(OC)c2)NC(c2ccc(OC)c(OC)c2)C(C(=O)OC)S1(=O)=O (stereo unspecified) | -15% | -45%[59 µM] | -4% | ? | 10%
Cc1ccc(NC(=O)CSc2nc(C)c(C)c(C)n2)cc1S(=O)(=O)N1CCOCC1 | -14% | / | / | / | 50%
O=S(=O)(Nc1ccc(NS(=O)(=O)c2ccccc2)c(Cl)c1)c1ccccc1 | -10% | / | / | / | 33%[57 µM]
O=c1c(O)c(-c2ccc(O)c(O)c2)oc2c(OC[C@@H]3O[C@@H](O)[C@@H](O)[C@H](O)[C@H]3O)c(O)cc(O)c12 | / | / | / | 56µM* | /
